Assay results as given in article PMC3218832.

Experiments:
Assay in all cases: protein binding microarray; high values mean tight binding
Conditions in all cases: dsDNA, one strand shown
RELARELA (p65 homodimer) = RELARELA (p65 homodimer) (Homo sapiens, UniProt Q04206 1-307)
p50p50 homodimer = p50p50 homodimer (Homo sapiens, UniProt P19838 7-356)
p52p52 homodimer = target: T1, p52p52 homodimer (Homo sapiens, UniProt Q00653 4-332)
T1 sequence: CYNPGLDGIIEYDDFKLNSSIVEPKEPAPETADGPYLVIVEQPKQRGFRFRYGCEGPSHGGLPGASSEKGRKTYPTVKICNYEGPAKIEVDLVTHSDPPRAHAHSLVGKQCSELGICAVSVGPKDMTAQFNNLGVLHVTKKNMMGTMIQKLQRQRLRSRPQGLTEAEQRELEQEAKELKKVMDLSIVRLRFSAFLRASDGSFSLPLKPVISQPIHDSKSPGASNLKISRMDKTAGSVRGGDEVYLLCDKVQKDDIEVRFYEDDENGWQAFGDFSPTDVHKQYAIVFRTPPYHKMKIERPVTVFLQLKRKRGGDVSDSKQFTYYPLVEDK

[1] = target: RELA (p65) subunit of heterodimer;p50 subunit (Homo sapiens;Homo sapiens, UniProt Q04206;P19838 1-307;7-356)
[2] = target: RELA (p65) subunit of heterodimer;p52 subunit (Homo sapiens;Homo sapiens, UniProt Q04206;Q00653 1-307;4-332)
RELB subunit;p50 subunit = RELB subunit;p50 subunit (Homo sapiens;Homo sapiens, UniProt Q01201;P19838 120-401;7-356)
RELB subunit;p52 subunit = target: T2, RELB subunit;p52 subunit (Homo sapiens;Homo sapiens, UniProt Q01201;Q00653 120-401;4-332)
T2 sequence 1: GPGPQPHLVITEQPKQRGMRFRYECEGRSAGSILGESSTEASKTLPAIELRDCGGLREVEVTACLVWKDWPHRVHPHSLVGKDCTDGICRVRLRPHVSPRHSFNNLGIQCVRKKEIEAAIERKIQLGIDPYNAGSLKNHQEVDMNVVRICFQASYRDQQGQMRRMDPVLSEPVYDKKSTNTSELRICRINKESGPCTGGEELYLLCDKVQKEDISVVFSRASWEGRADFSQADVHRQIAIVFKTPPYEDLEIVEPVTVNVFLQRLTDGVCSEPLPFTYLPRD
T2 sequence 2: T1 sequence

[3] = target: C-Rel subunit;p50 subunit (Homo sapiens;Homo sapiens, UniProt Q04864;P19838 1-285;7-356)
[4] = target: T3, C-Rel subunit;p52 subunit (Homo sapiens;Homo sapiens, UniProt Q04864;Q00653 1-285;4-332)
T3 sequence 1: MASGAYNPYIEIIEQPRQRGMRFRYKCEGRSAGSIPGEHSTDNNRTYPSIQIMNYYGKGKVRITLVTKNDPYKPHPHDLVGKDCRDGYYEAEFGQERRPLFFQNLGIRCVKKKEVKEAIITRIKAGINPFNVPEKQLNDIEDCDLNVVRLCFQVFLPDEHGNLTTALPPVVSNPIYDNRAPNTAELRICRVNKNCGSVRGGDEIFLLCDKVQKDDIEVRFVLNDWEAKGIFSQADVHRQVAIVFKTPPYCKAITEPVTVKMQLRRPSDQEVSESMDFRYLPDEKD
T3 sequence 2: T1 sequence

Sequence of RELARELA (p65 homodimer) (Q04206 1-307): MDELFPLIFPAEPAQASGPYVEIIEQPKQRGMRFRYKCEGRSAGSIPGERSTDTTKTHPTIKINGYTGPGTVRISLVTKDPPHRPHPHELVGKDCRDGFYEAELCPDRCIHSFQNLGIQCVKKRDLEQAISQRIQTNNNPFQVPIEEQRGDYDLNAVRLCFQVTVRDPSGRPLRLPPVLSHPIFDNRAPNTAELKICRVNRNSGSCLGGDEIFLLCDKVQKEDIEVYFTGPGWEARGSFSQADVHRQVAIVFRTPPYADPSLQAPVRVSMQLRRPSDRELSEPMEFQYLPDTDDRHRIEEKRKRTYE
Sequence of RELA (p65) subunit of heterodimer;p50 subunit (Q04206 1-307, chain 1 of 2): as the sequence (Q04206 1-307) above
Sequence of RELA (p65) subunit of heterodimer;p50 subunit (P19838 7-356, chain 2 of 2): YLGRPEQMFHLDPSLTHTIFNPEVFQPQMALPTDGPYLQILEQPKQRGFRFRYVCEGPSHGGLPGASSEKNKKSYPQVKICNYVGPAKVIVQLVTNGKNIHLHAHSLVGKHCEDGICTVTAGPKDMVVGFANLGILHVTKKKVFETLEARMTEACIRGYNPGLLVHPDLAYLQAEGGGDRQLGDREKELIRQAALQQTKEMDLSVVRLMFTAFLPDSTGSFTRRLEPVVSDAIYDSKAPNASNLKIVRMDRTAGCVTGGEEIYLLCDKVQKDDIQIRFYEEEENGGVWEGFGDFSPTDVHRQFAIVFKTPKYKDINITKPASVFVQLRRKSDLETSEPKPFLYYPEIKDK
Sequence of p50p50 homodimer (P19838 7-356): as the sequence (P19838 7-356, chain 2 of 2) above

| Sequence | binding signal (RELARELA (p65 homodimer)) | binding signal (p50p50 homodimer) | binding signal (p52p52 homodimer) | binding signal [1] | binding signal [2] | binding signal (RELB subunit;p50 subunit) | binding signal (RELB subunit;p52 subunit) | binding signal [3] | binding signal [4] |
| --- | --- | --- | --- | --- | --- | --- | --- | --- | --- |
| AAAAATTCCCC | 3.28 z-score | 1.42 z-score | 2.98 z-score | 2.27 z-score | 2.54 z-score | 2.96 z-score | 2.46 z-score | 2.04 z-score | 2.78 z-score |
| AGATGGTTCCT | -0.148 z-score | -2.29 z-score | -0.605 z-score | -0.843 z-score | -0.727 z-score | -0.879 z-score | -0.835 z-score | -1.36 z-score | -0.824 z-score |
| GAATGATCCCC | -0.194 z-score | 0.816 z-score | 0.548 z-score | 0.936 z-score | 0.697 z-score | 0.943 z-score | 0.595 z-score | 0.665 z-score | 0.409 z-score |
| AAGATAATCCT | -0.605 z-score | -1.55 z-score | -0.666 z-score | -1.04 z-score | -0.884 z-score | -1.14 z-score | -0.91 z-score | -1.26 z-score | -0.848 z-score |
| CGGATTGCCCC | 2 z-score | 0.548 z-score | 0.518 z-score | 1.35 z-score | 0.991 z-score | 0.497 z-score | 0.607 z-score | 1.07 z-score | 0.987 z-score |
| GGAGATTCCCC | 2.94 z-score | 1.13 z-score | 2.51 z-score | 2.35 z-score | 2.22 z-score | 2.06 z-score | 2.22 z-score | 1.88 z-score | 2.2 z-score |
| AGAAGGGTCCC | -0.591 z-score | -0.215 z-score | 0.0384 z-score | -0.173 z-score | -0.123 z-score | -0.00663 z-score | -0.0866 z-score | -0.405 z-score | -0.315 z-score |
| CGGGGTCTCCT | -0.0145 z-score | 0.0717 z-score | 0.00961 z-score | -0.308 z-score | -0.191 z-score | -0.332 z-score | -0.207 z-score | -0.336 z-score | 0.0688 z-score |
| CGGTATGTCCT | 0.15 z-score | -0.81 z-score | -0.37 z-score | -0.663 z-score | -0.702 z-score | -0.895 z-score | -0.675 z-score | -0.815 z-score | -0.489 z-score |
| AGAGAGATCCC | -0.281 z-score | -0.511 z-score | -0.367 z-score | -0.448 z-score | -0.506 z-score | -0.355 z-score | -0.569 z-score | -0.565 z-score | -0.502 z-score |
| GGGAACGCCCT | 0.932 z-score | -0.126 z-score | 0.394 z-score | 0.492 z-score | 0.418 z-score | -0.197 z-score | 0.214 z-score | 0.154 z-score | 0.403 z-score |
| GGGAATCTCCT | 2.57 z-score | 0.441 z-score | 1.08 z-score | 0.896 z-score | 0.912 z-score | 0.367 z-score | 0.827 z-score | 0.987 z-score | 1.35 z-score |
| CAAGACGCCCT | -0.812 z-score | -2.01 z-score | -0.745 z-score | -0.983 z-score | -0.966 z-score | -1.04 z-score | -0.904 z-score | -1.34 z-score | -0.839 z-score |
| CGAAGCTTCCC | 0.142 z-score | -0.668 z-score | -0.466 z-score | -0.322 z-score | -0.568 z-score | -0.617 z-score | -0.463 z-score | -0.253 z-score | -0.652 z-score |
| CAGGGATCCCC | 0.967 z-score | 0.94 z-score | 0.898 z-score | 1.56 z-score | 1.23 z-score | 1.11 z-score | 1.1 z-score | 1.1 z-score | 1.31 z-score |
| AAATGCCCCCC | 0.508 z-score | 1.24 z-score | 0.957 z-score | 1.43 z-score | 1.32 z-score | 1.4 z-score | 1.57 z-score | 1.28 z-score | 0.954 z-score |
| CGGTTGCTCCT | -0.357 z-score | -1.5 z-score | -0.686 z-score | -0.927 z-score | -0.989 z-score | -1.09 z-score | -0.904 z-score | -1.44 z-score | -1 z-score |
| GGGTTCGTCCC | 0.22 z-score | 0.238 z-score | 1.59 z-score | 0.186 z-score | 1.09 z-score | 0.251 z-score | 0.438 z-score | 0.489 z-score | 0.747 z-score |
| AAGGGGGCCCC | -0.0322 z-score | 0.728 z-score | 0.786 z-score | 0.441 z-score | 0.981 z-score | 0.694 z-score | 1.04 z-score | 0.532 z-score | 0.709 z-score |
| CGGGGTTCCCC | 2.62 z-score | 0.899 z-score | 3.05 z-score | 2.3 z-score | 2.64 z-score | 1.93 z-score | 2.28 z-score | 2.2 z-score | 3.29 z-score |
| GAATGGATCCC | -0.423 z-score | -0.946 z-score | -0.505 z-score | -0.796 z-score | -0.763 z-score | -0.777 z-score | -0.774 z-score | -1.02 z-score | -0.839 z-score |
| GAAAAAACCCC | 2.27 z-score | 1.19 z-score | 2.74 z-score | 1.93 z-score | 2.2 z-score | 2.14 z-score | 2.12 z-score | 1.45 z-score | 2.18 z-score |
| AAAAGGTCCCC | 0.121 z-score | 0.934 z-score | 0.86 z-score | 0.799 z-score | 0.753 z-score | 1.08 z-score | 0.995 z-score | 0.454 z-score | 0.594 z-score |
| AAATTTTTCCC | 3.12 z-score | 1.2 z-score | 1.17 z-score | 1.78 z-score | 1.37 z-score | 1.03 z-score | 1.38 z-score | 1.97 z-score | 1.31 z-score |
| GGGAACCCCCC | 2.47 z-score | 1.16 z-score | 3.03 z-score | 2.69 z-score | 2.78 z-score | 2.09 z-score | 2.68 z-score | 2.19 z-score | 2.96 z-score |
| AAAGTGATCCT | -0.833 z-score | -1.79 z-score | -0.692 z-score | -1.3 z-score | -1.06 z-score | -1.27 z-score | -0.978 z-score | -1.55 z-score | -0.986 z-score |
| AGGAGCCCCCT | -0.528 z-score | 1.32 z-score | 0.61 z-score | 1.07 z-score | 0.992 z-score | 1.2 z-score | 1.26 z-score | 1.02 z-score | 0.757 z-score |
| AAGATGGCCCT | -0.837 z-score | -0.78 z-score | -0.556 z-score | -0.621 z-score | -0.715 z-score | -0.275 z-score | -0.142 z-score | -0.828 z-score | -0.686 z-score |
| CGAGTTATCCT | -0.476 z-score | -1.24 z-score | -0.637 z-score | -1.02 z-score | -0.873 z-score | -1.13 z-score | -0.889 z-score | -1.27 z-score | -0.871 z-score |
| CAGTGACCCCT | -0.538 z-score | -0.115 z-score | -0.0283 z-score | -0.321 z-score | -0.373 z-score | -0.303 z-score | -0.116 z-score | -0.672 z-score | -0.427 z-score |
